Our source for the fold change permeability values is PubChem BioAssay.

A number with no mark means an inactive call. Activity calls are given as the source filed them. No stated cut-off is given here; in the data, active means fold change permeability below about 0.7 or above about 1.3; inactive means in between.

A short description of the assay: compounds altering in vitro BBB leakiness – cell-based, FITC-avidin fluorescence, HTS, primary screen (AID 1963498). Further: test concentration not given here. Particulars: brain endothelial barrier, actives lie on both sides.
Take `NNC(N)=O`: the fold change permeability is 1. `CCC1(C2=NCCN2)Cc2ccccc2O1` (stereo unspecified): the fold change permeability was 1. Regarding `CCN(CC)c1ncnc2c1ncn2[C@@H]1O[C@H](COP(=O)(O)OP(=O)(O)C(Br)(Br)P(=O)(O)O)[C@@H](O)[C@H]1O`, the fold change permeability is 1.1. On to `O=C(N[C@H]1CN2CCC1CC2)c1ccc(Cl)cc1`, for which the fold change permeability was 1.3 (active). To `NCC(CC(=O)O)c1ccc(Cl)cc1` (stereo unspecified) belongs 1.1; to `C[N+](C)(C)CC#CCN1CCCC1=O`, 1; to `CCn1cc(C(=O)O)c(=O)c2ccc(C)nc21`, 0.9.

Take `O=[N+]([O-])/C=C/c1ccc2c(c1)OCO2`: the fold change permeability is 1.4 (active). Take `CN1CCC(c2c[nH]c3ccc(O)cc23)CC1`: the fold change permeability is 1. To `CC(N)c1cccc(Cl)c1Cl` (stereo unspecified) belongs 1.1; to `CN1C2C=C(c3sccc3Br)CC1CC2` (stereo unspecified), 0.9.

Take `NCCc1ccc(S(=O)(=O)F)cc1`: the fold change permeability was 1. As to `CO[C@H]1CC[C@@H](O[C@H]2C[C@H]([C@]3(C)CC[C@]4(C[C@H](O)[C@@H](C)[C@@H]([C@@H](C)/C=C(\C)C(=O)[C@H](C)C[C@H](C)C(=O)O)O4)O3)O[C@]3(O[C@@H]([C@H]4O[C@@](O)(CO)[C@H](C)C[C@@H]4C)C[C@@H]3C)[C@@H]2C)O[C@@H]1C`, the fold change permeability was 1.3 (active). Take `CN(C(=O)Cc1ccc(Cl)c(Cl)c1)C(CN1CCCC1)c1cccc(OCC(=O)O)c1` (stereo unspecified): the fold change permeability is 1.1. `CC(N)[C@H](O)c1ccc(O)c(O)c1` (stereo partly specified): the fold change permeability is 1.

In the case of `CCOC(=O)c1ccc(-c2ccc(OC(=O)N(C)Cc3cccc(-c4ccncc4)c3)cc2)cc1`, the fold change permeability was 1.2. With `N[C@@]1(C(=O)O)CC[C@@H](C(=O)O)C1`, the fold change permeability was 1.

As to `NCCc1ccc(O)cc1`, the fold change permeability is 0.7 (active). In the case of `CC[N+](CC)(CC)CC`, the fold change permeability was 1.1.

For `CCCN(CCC)C1Cc2cc(OC)c(OC)cc2C1`, the fold change permeability is 0.8. Turning to `Cc1ccc(S(=O)(=O)N[C@@H](CCCCN)C(=O)CCl)cc1`, the fold change permeability is 1.4 (active). For the compound `c1ccc2c(c1)OCC(C1=NCCN1)O2` (stereo unspecified), the fold change permeability was 2.1 (active). For `C[N+](C)(C)CC(=O)O`, the fold change permeability is 1. On to `O=C1CCCN1CC#CCN1CCCC1`, for which the fold change permeability was 0.8. In the case of `Cc1cccc(C)c1NC1=NCCCS1` it was 1.9 (active); in that of `Cc1c(F)cccc1[C@H]1COC(N)=N1`, 1. Turning to `CN(c1nc2ccccc2s1)C1CCN(C[C@H](O)COc2ccc(F)c(F)c2)CC1`, the fold change permeability is 1.6 (active).

On to `CN1[C@H]2C[C@H](OC(=O)[C@H](CO)c3ccccc3)C[C@@H]1[C@@H](O)C2`, for which the fold change permeability is 0.8.

As for `C#CCOC(=O)C1=CCCN(C)C1`, the fold change permeability was 1.

As to `O=c1[nH]oc2c1CCNC2`, the fold change permeability is 1.4 (active). In the case of `N[C@@H](Cn1oc(=O)[nH]c1=O)C(=O)O`, the fold change permeability was 1.1.

Consider `Cc1c2ccncc2c(C)c2c1[nH]c1ccccc12`, for which the fold change permeability was 1.2.

Regarding `CC[C@@H](CO)NC(=O)[C@@H]1C=C2c3cccc4c3c(cn4C)C[C@H]2N(C)C1`, the fold change permeability was 0.7 (active). Consider `O=C[C@H](Cl)[C@@H](O)[C@H](O)[C@H](O)CO`, for which the fold change permeability was 1.1. To `CCN1CCN(C(=O)Cc2ccc(Nc3ncc(F)c(Nc4ccc(C(=O)Nc5ccccc5Cl)cc4)n3)cc2)CC1` belongs 1.1; to `O=P1(N(CCCl)CCCl)NCCCO1` (stereo unspecified), 1.
